Assay outcomes deposited in PubChem BioAssay by National Center for Advancing Translational Sciences (NCATS).
Compounds with a hit are over-represented: about 8% of the library has one in this group of screens.
MARV entry inh = qHTS for inhibitors of binding or entry into cells for Marburg Virus; AID 540276, 2011; Marburg virus pseudotyped entry inhibition, cell reporter; 300,000 compounds, 1.8% hits; Potency, µM (top dose mostly 37.8 µM), actives largely listed as inhibitors; calls by dose curve; tested in HEK293 cells
SARS PLP yeast = qHTS of Yeast-based Assay for SARS-CoV PLP. S. cerevisiae expressing SARS-CoV PLpro, growth rescue. Potency, µM (top dose mostly 32.9 µM), actives largely listed as activators. 330,000 compounds, 0.19% hits. AID 485353, 2010; calls by dose curve; note: nearly all actives have a fitted effect of over 55% in size
Lassa entry inh = qHTS for Inhibitors of binding or entry into cells for Lassa Virus; Lassa virus pseudotype entry inhibition, cell reporter; Potency, µM (series often up to 37.9 µM), most hits filed as inhibitors; 300,000 compounds, 1.2% hits; AID 540256, 2011; calls by dose curve; tested in HEK293 cells; note: nearly all actives have a fitted effect of over 50% in size
HCMV antiviral = qHTS Assay for inhibitors of the human cytomegalovirus (HCMV); activity change, negative = inhibition, % at 57.5 µM; HFF cells, HCMV-luciferase reporter, 72 h; active compounds read low; 410,000 compounds, 4.5% hits; in the data active = activity change below about -60%; inconclusive = no clear call, values can overlap the other calls; inactive = above about -39%
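Screen run at 2 compound doses on HFFs infected with reporter HCMV, MOI 1 PFU/cell. Luciferase activity from cell lysates at 72 h post infection gave inhibition relative to buffer-only and Salinomycin wells.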
FMDV inh = High Throughput Screening for Foot and Mouth Disease Virus Antivirals. AID 1159524, 2015. 410,000 compounds, 1.2% hits. Potency, µM (titrated, usually from 57.9 µM), most hits filed as inhibitors. FMDV antiviral cell-based qHTS; calls by dose curve; tested in HEK293T cells; note: read-out not given here; nearly all actives have a fitted effect of over 45% in size
HCV inhibitor = qHTS Assay for Inhibitors of Hepatitis C Virus (HCV); Huh7.5.1 HCVcc-Cre infection, luciferase reporter, 44 h; Potency, µM (series often up to 41.8 µM), most hits filed as inhibitors; 340,000 compounds, 3.4% hits; AID 651820, 2012; active = well fitted inhibition curve with a large enough effect; inconclusive = small, poorly fitted or top-dose-only effect, or another doubt; inactive = no such curve, though single readings can be large or run the other way
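Infectious HCV cell culture screen: compound-treated cells (1,000/well, pre-plated 4 h) are infected with HCVcc-Cre at roughly 0.5 moi and grown 44 h. Infection is quantified by luciferase signal after 15 min substrate incubation at room temperature.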
A number is an active result; n = inactive; u = inconclusive; x = no result given; [ ] = dose if it differs, or a comment.

SMILES | MARV entry inh | SARS PLP yeast | Lassa entry inh | HCMV antiviral | FMDV inh | HCV inhibitor
CCCCCCCCNC(C)C(O)c1ccc(SC(C)C)cc1 (stereo unspecified) | n | n | u | -82 | u | n[8.37 µM]
C#CCCCON=C1C[C@@H](O)[C@H](O)[C@H]2[C@@H]3C(=O)N(c4ccc(F)cc4F)C(=O)[C@@H]3CC[C@H]12 | n | x | x | x | x | x
N#Cc1nc(Cc2ccccc2)oc1N1CCN(c2ccccc2)CC1 | u | n | u | n | x | n
c1cc(Nc2ncnc3sc4c(c23)CCC4)ccn1 | n | n | n | -63 | n | n
O/N=C/c1cc(Br)ccc1OCc1ccccc1F | n | x | n | n | n | u
Cc1cc(=O)n(CC(=O)N2CCCCC2)c2c1c(C)nn2C | x | x | n | n | n | x
COc1ccc(Oc2cccc(Cl)c2CNC(=O)CCC(=O)O)cc1 | n | n | n | n | n | n
O=C(Nc1ccc(O)cc1)c1cc2ccccc2c(=O)s1 | u | n | n | -70.5 | n | u
Cn1nc(C(=O)NCc2ccc(Cl)cc2)c2c1-c1ccccc1S(=O)(=O)C2 | x | n | n | -82 | n | n
COc1ccc(S(=O)(=O)Nc2ccc3c(c2)CCCN3S(=O)(=O)c2ccc(C)cc2)cc1F | x | x | u | -64 | n | x
O=C(O)c1ccc2c3n(nc2c1)-c1ccc(Cl)cc1CO3 | x | n | x | n | 7.9µM | n
Cc1ccc(NC(=O)C2CCN(c3nc(-c4ccc(C(C)C)cc4)no3)CC2)c(Cl)c1 | x | x | u | -69.4 | u | x
CC(=O)NCCOc1cccc2ccccc12 | n | n | n | n | n | u
O=C(Nc1ccccc1)OCCOc1ccccc1 | n | n | n | n | n | 12.6µM
O=C1CC(c2cccnc2)=NN1c1ccc(Cl)cc1Cl | n | n | n | -100.4 | n | n
CC(C)[C@H](N)c1cn([C@@H](CO)C(=O)N2CCNCC2)nn1 | x | n | x | n | n | n
Cc1cccc2cc(CN(Cc3ccccc3)C(=S)NCCCN(C)C)c(=O)[nH]c12 | 4µM | n | n | u | n | u
CC(=O)Nc1ccc(S(=O)(=O)NCC2CCC(C(=O)N3CCCCCC3)CC2)cc1 (stereo unspecified) | n | n | 3.5µM | n | n | n
CCOc1ccc(CCN2C(=S)N([C@@H](CC(C)C)CN3CCCC3CN3C(=S)NC[C@@H]3Cc3ccc(O)cc3)C[C@@H]2CC(C)C)cc1 (stereo partly specified) | x | x | x | u | n | u
Cc1cc(-c2ccccc2)nc2cc(C(=O)Nc3cc(C(F)(F)F)ccc3Cl)nn12 | x | x | n | n | n | x
CC(=O)c1cccc(NC(=O)NC2CCCc3ccccc32)c1 (stereo unspecified) | x | n | x | -70 | n | u
COC(=O)N[C@@H](c1cccc(F)c1)[C@]1(C(=O)OC)CCCC1=O | n | x | x | x | x | x
COc1ccc(-c2c[n+](CC(=O)c3ccccc3)c3n2CCCCC3)cc1 | x | n | x | u | n | u
Cc1cc(=O)n2nc(N(C)CC(=O)NCc3ccc(Cl)cc3)sc2n1 | n | x | n | n | n | x
O=C(COC(=O)c1ccc(S(=O)(=O)N2CCCCC2)cc1)Nc1ccccc1 | x | n | x | n | n | n
COc1ccc(OC)c(-c2nnc3n2N=C(c2ccc(OC)c(OCC4CC4)c2)CS3)c1 | x | n | x | x | 32µM | x
CC(C)Oc1cc(C(=O)NC2CCCCC2)c2ccccc2n1 | u | n | n | n | n | n
Cc1cc(NC(=O)COC(=O)c2c(C)noc2C)ccc1Br | u | n | n | u | n | n
